High-throughput results from PubChem.
Shown are actives, neighbours in structure and some others; about 21% of the full set was active somewhere.
Cycloheximide cs = affects cycloheximide protein synthesis inhibition readout, counter-screen | cell reporter, cycloheximide protein synthesis inhibition counterscreen | max response, % | 300,000 tested, 12% active; in the data active means max response mostly above about 13%, no sharp cut-off; inactive means mostly below about 14%; further: read at 38.3 µM for the half of the compounds with a filed dose
FBPA Giardia inh = Giardia lamblia aldolase inhibition | Potency, µM (series often up to 59.6 µM), actives largely listed as inhibitors | purified Giardia FBPA | 290,000 tested, 0.71% active | A8B2U2; further: nearly all actives have a fitted effect of over 55% in size
Target sequence (A8B2U2 whole entry, looked up): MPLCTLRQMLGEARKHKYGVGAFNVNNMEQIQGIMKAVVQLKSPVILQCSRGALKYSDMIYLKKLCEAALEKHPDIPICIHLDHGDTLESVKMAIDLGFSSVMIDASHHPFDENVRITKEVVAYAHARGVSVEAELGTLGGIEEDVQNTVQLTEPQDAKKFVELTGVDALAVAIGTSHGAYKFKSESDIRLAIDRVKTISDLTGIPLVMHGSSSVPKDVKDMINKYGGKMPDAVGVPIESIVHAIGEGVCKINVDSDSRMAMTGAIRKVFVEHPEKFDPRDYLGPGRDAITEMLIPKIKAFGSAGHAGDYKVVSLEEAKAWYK
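40 nM FBPA preincubated 10 min at RT with compound (up to 57.5 uM final), then substrate plus GAPDH/TPI/NAD/arsenate coupling and diaphorase/resazurin added. Fluorescence read after 20 min at RT, 525/598 nm.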
NS1 function inh = inhibitors of influenza NS1 protein function; AID 2326; 270,000 tested, 0.4% active; Potency, µM (top dose mostly 46.1 µM); calls by dose curve; further: actives are rising curves; nearly all actives have a fitted effect of over 50% in size
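In this qHTS, NS1 from influenza A is expressed in budding yeast, where it slows growth. Cells are switched from glucose to 2% galactose medium (pH 6.0, -URA), treated with compound, and growth recovery is read at OD600.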
Shiga inhibitor = inhibitors of Shiga toxin in Vero cells. Vero cells, Shiga toxin protein synthesis inhibition reporter. AID 2315. 290,000 tested, 9.2% active. inhibition, % at 38.7 µM; in the data active means inhibition mostly above about 28%, no sharp cut-off; inactive means mostly below about 43%
Pf growth 96h = P. falciparum growth inhibition at 96 hours; Potency, µM (highest dose often 28.7 µM), usual class: inhibitors; 320,000 tested, 6.9% active; P. falciparum luciferase reporter growth, 96 h; AID 504834
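Luminescence readout: decreased luciferase signal marks inhibited growth of reporter-expressing P. falciparum in infected red cells (2% hematocrit, 0.05% parasitemia final), exposed to compound two generations (96 h, 37 C, 5% CO2).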
Pf growth 48h = inhibits P. falciparum growth in the first generation, 48 h; P. falciparum luciferase growth in erythrocytes, 48 h; Potency, µM (highest dose often 28.7 µM), most hits filed as inhibitors; 310,000 tested, 5.9% active; AID 504832
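In quantitative HTS format, infected erythrocytes bearing luciferase-reporter parasites were treated for a single generation at 37 C. Luminescence after adding detection reagent served as the growth measure.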
Numbers stand for hits; 0 = inactive; ? = inconclusive; - = no result shown; [ ] = dose if it differs, or a comment. Unless noted, the call rests on the fitted dose curve; in most records, active means well fitted curve in the direction sought with a large enough effect; inconclusive means small, poorly fitted or top-dose-only effect, or another doubt; inactive means no such curve, though single readings can be large; an effect the other way counts as inactive or inconclusive.

SMILES | Cycloheximide cs | FBPA Giardia inh | NS1 function inh | Shiga inhibitor | Pf growth 96h | Pf growth 48h
Oc1ccc2ccccc2c1C=Nc1cc(C(F)(F)F)ccc1N1CCCC1 | 0 | ? | 0 | 51 | 0 | ?
COc1cc(CN2CCC(C)CC2)ccc1OCc1ccccc1 | 0 | 0 | 0 | 0 | ? | 0
CCCN1CCC(N(CCc2ccccc2)Cc2ccccc2)CC1 | 0 | ? | 0 | 0 | 11.7µM | ?
CSc1ccc(/C=C(\C(=O)O)c2ccc(S(=O)(=O)N3CCCC3)s2)cc1 | - | - | - | - | ? | 0
CC(C)NC(=O)N1CC[C@@]2(CCCN(S(=O)(=O)c3ccccc3)C2)C1 | - | 0 | - | - | - | -
NCCOC[C@H](N)C(=O)O | - | - | 0 | - | - | -
CCn1c(CSc2nc3ccccc3s2)nnc1SCC(=O)c1ccc(O)c(O)c1 | 0 | ? | 0 | 0 | - | ?
Cc1cccnc1Nc1nc(-c2ccc(O)cc2)cs1 | 50 | 0 | 0 | 157 | - | 0
CSc1nsc(SCC(=O)N2CCCCC2)n1 | 53 | 0 | - | 93 | 0 | 0
COC(=O)C1=COC(C)C2CN3CCc4c([nH]c5cc(OC)c(OC)cc45)C3CC12 (stereo not given) | 0 | ? | ? | 0 | 0.83µM | ?
CCOc1ccc(Cl)cc1S(=O)(=O)N1CCN(c2ccc(F)cc2)CC1 | 0 | 0 | 0 | 0 | - | 12µM
CCC(=O)Nc1ccc(C(=O)CSc2nnc(-c3ccccc3F)n2C2CC2)cc1 | 0 | 0 | 0 | 0 | 2.9µM | 2.6µM
Cc1ccc2nc(/C(C#N)=C\c3cc(O)ccc3[N+](=O)[O-])[nH]c2c1 | 36 | 0 | 0 | 0 | 0[5.75 µM] | 0
CC1=C(C)CC(C(=O)NCCc2ccc(F)cc2)C(C(=O)O)C1 (stereo not given) | 0 | 0 | 0 | 0 | 0 | 0
O=C(NCC(c1cccs1)N1CCOCC1)c1cn(-c2ccccc2)nc1-c1ccccc1 (stereo not given) | - | - | - | - | 13µM | ?
O=C(CSc1nnnn1-c1ccc2c(c1)OCCO2)N1CCN(C(=O)c2ccco2)CC1 | 0 | 0 | 0 | 0 | 0 | 0
Cc1ccc(C(=O)Nc2sc(C(=O)N(C)C)c(C)c2C#N)cc1 | 0 | 0 | 0 | 0 | 0 | 0
O=S(=O)(c1ccc(Cl)c(NC(=S)Nc2cccc(O)c2)c1)N1CCOCC1 | 0 | 0 | 0 | 0 | 0 | 0
O=C(N/N=C/c1cccc(F)c1)c1cc(-c2ccco2)nc2ccccc12 | 70.9 | 0 | 0 | 86.3 | 0 | 0
O=C1CC(N2CCN(c3ccccc3)CC2)C(=O)N1Cc1ccc(Cl)cc1 (stereo not given) | 0 | 0 | - | 0 | 0 | 0
CC(NC(=O)c1ccc(C(=O)c2ccccc2)cc1)c1ccc(S(N)(=O)=O)cc1 (stereo not given) | - | - | - | - | 0 | 0
CCOc1ccc(-n2c(SCC)nc3c(c2=O)SCC3)cc1 | 0 | 0 | 0 | 0 | 0 | 0
COc1cc(COc2ccc3c(C)c(Cc4ccccc4)c(=O)oc3c2C)cc(OC)c1OC | 0 | 0 | 0 | 0 | 1.9µM | ?
CC1CN(c2c3c(nc4ncnn24)CCCC3)CC(C)O1 (stereo not given) | 0 | 0 | 0 | 0 | 0[5.75 µM] | 0
Cc1cccc(NS(=O)(=O)c2ccc(-c3cnc(C4CC4)o3)cc2)c1C | 0 | - | 0 | 0 | 6.6µM | ?
SMILES | Cycloheximide cs | FBPA Giardia inh | NS1 function inh | Shiga inhibitor | Pf growth 96h | Pf growth 48h
O=C(NC1CCCCCC1)c1ccc(CN2CCOCC2)cc1 | 41 | 0 | 0 | 96 | 10µM | 0
Cc1cc2oc(=O)cc(CN3CCCCC3C)c2cc1C(C)C (stereo not given) | 0 | 0 | 0 | 0 | ? | 15µM
CC1(OC(=O)c2ccc(Cl)nc2)C(=O)C=c2cc(-c3ccsc3)ncc2=C1OC(=O)C1CCCC1 (stereo not given) | - | 0[12.9 µM] | - | - | - | -
COC(=O)C1CC(=O)c2ccsc2C1 (stereo not given) | 0 | 0 | 0 | 0 | 0 | 0
CNc1cc(-c2ccccc2C(F)(F)F)ncn1 | - | 0 | - | - | - | -
CC1=C[C@@H](O)CC(C)(C)[C@@H]1/C=C/C(C)=C/C=C/C(C)=C/C=C/C=C(C)/C=C/C=C(C)/C=C/C1=C(C)C[C@H](O)CC1(C)C | - | - | - | - | 4.3µM | ?
O=C(NC(=S)Nc1ccccn1)c1ccccc1 | 39.6 | ? | 0 | 68.3 | 0 | 0
CNC(=O)c1ccc(-c2cc(C(F)(F)F)nn2C)s1 | 38 | ? | 0 | 63 | 0 | 0
O=C(Cn1cnc2sc3c(c2c1=O)CCCC3)NCC(=O)Nc1c(F)cc(F)cc1Br | 0 | - | 0 | 0 | ? | 0
CC1CCN(C(=O)CSc2nc3ccccc3s2)CC1 | 34 | 0 | 0 | 0 | 0 | -
COCC(=O)N1CCCc2ccccc21 | 0 | 0 | 0 | 0 | 0 | 0
O=C(NC1CCCCC1)C(c1ccc2ncccc2c1)N(Cc1ccc2c(c1)OCO2)C(=O)c1ccc2c(c1)OCCO2 (stereo not given) | 0 | 0 | 0 | 0 | ? | 7.4µM
Cc1cccc(CSc2nc(N)c(C#N)c(-c3cccs3)c2C#N)c1 | 0 | 0 | 0 | 0 | ? | 13.1µM
COC(=O)[C@H](Cc1c[nH]c2ccccc12)NC(=O)NCc1ccccc1 | 0 | 0 | 0 | 0 | 0 | 0
CCN(CC)S(=O)(=O)c1ccc(C(=O)NCc2ccc3c(c2)cc(C)n3C)cc1 | 0 | 0 | ? | 0 | ? | ?
Cc1ccccc1COc1ccc(/C=C(\C#N)C(N)=O)cc1 | 0 | 0 | 0 | 0 | ? | 0
O=C(Nc1ccsc1C(=O)NC1CC1)c1ccccc1 | 0 | 0 | 0 | 0 | 0 | 0
CCC(C)[C@H](NC(=O)OC(C)(C)C)C(=O)NCC1CCC(C(=O)N[C@@H](Cc2ccccc2)C(=O)O)CC1 (stereo not given in full) | 0 | 0 | 0 | 0 | 0 | ?
CN(C)c1ccc(N=Nc2ccccc2C(=O)OCC(=O)N2CCCC2)cc1 | 0 | 0 | 0 | 0 | 13µM | ?
CN(c1ccc(C(=O)Nc2ccccn2)cc1)S(=O)(=O)c1ccccc1 | 32 | 0 | 0 | 90 | ? | 0
Cc1nc(NC(=O)c2ccc(Br)s2)sc1C(=O)N(C)C | 44.3 | 0 | 0 | 50.3 | 0 | 0
Cc1cc2cc(C)c3nnc(SCC(=O)N4CCc5ccccc54)n3c2cc1C | 0 | 0 | 0 | 0 | 0 | 0
CCn1c(C)c(C)c2cc(C(=O)Nc3cccc(Cl)c3)ccc21 | 21 | 0 | 0 | 0 | 15µM | ?
CCOC(=O)C1=C(C)NC(C)=C(C(=O)OCCNC(=O)c2cccnc2)C1c1cccc([N+](=O)[O-])c1 (stereo not given) | 0 | 0 | 0 | 0 | 9.3µM | ?
Cc1ccc(NC(=O)c2cnn(-c3ccccc3)c2NC(=O)c2ccco2)cc1C | 0 | 0 | 0 | 0 | 12µM | 0
SMILES | Cycloheximide cs | FBPA Giardia inh | NS1 function inh | Shiga inhibitor | Pf growth 96h | Pf growth 48h
O=C(CN1C(=O)NC2(CCCC2)C1=O)NNC(=O)c1ccccc1F | - | - | - | - | 0 | 0
COc1ccc(Nc2ncnc3sccc23)c(OC)c1 | 0 | 0 | 0 | 0 | 0 | 0
O=[N+]([O-])c1cc(S(=O)(=O)NCCN2CCOCC2)ccc1Cl | 0 | 0 | 0 | 0 | 0 | 0
CCOc1ccccc1Oc1cn[nH]c1-c1ccc(OCC(=O)NN)cc1O | 0 | 0 | ? | 0 | 13.1µM | -
COC(=O)c1sc2nc(CSc3nc4ccc(C)cc4[nH]3)[nH]c(=O)c2c1C | 0 | 0 | 0 | 0 | ? | -
CC1CCCN(CCCNC(=O)C2CCN(S(=O)(=O)N3CCC4(CC3)OCCO4)CC2)C1 (stereo not given) | 0 | 0 | 0 | 0 | 0 | 0
COc1ccccc1-c1nc(-c2cccc(C)c2)no1 | 45.8 | 0 | 0 | 121.8 | ? | 0
NNC(=O)CSc1cccc2cccnc12 | 0 | 0 | 0 | 0 | 0 | 0
